Reference: PubChem BioAssay AID1508642 (National Center for Advancing Translational Sciences (NCATS), 2021)
Screen size: about 43,000 compounds; about 200 (0.47%) were called active. A call without a number means that no potency is given here. Roughly 12% stayed inconclusive and do not appear here. This is one part of a sample in which actives are shown more often than they occur. Calls follow the shape of the dose curve; as a rule, active = well fitted cell-killing curve with a large enough effect; inconclusive = small, poorly fitted or top-dose-only effect, or effect the other way; inactive = flat fitted curve, though single readings scatter.

Assay: Cell viability qHTS assay in S16 Pmp22-F2sN cells; also: nearly all actives have a fitted effect of over 65% in size
Settings: S16 Pmp22-F2sN Schwann cells (luciferase reporters placed in the Pmp22 gene) viability, CellTiter-Glo, 24 h; series mostly up to 57.5 µM
Text: Assay Provider: Jim Inglese Ph.D. National Center for Advancing Translational Science, National Institutes of Health, Rockville, MD CMT is a heterogeneous group of neurological disorders that affect approximately 1 in 2,500 people. In particular, the most common form of CMT, CMT1A is genetically linked to the duplication of the PMP22 gene which leads to Schwann cell overexpression, thus manifesting itself as a typical case of dose-sensitive diseases. To identify small molecule compounds that can mediate the expression of PMP22 we developed a phenotypic assay screening strategy by utilizing genome editing techniques to construct Schwann cell lines containing novel reporter technology to monitor the transcriptional or translational regulation of PMP22. For high sensitivity we use a bioluminescent reporter system embedded in the 3' UTR of the PMP22 gene (S16(c9) Pmp22-F2sN) to identify compounds that inhibit gene expression. […] We can further discriminate the effect of all transcriptionally active molecules on PMP22 translation or stability with an assay that incorporates a short NLuc peptide (HiBiT) at the C-terminus of expressed PMP22 (S16(f8) PMP22-HiBiT) allowing alpha complementation and luminescence detection of membrane-associated PMP22 protein. These assays were screened against the NCATS Sytravon Library Collection. Miniaturization of these assays to 1536-well plate format for quantitative high throughput screening (qHTS) yielded rich data sets immediately from the qHTS assay (S16(c9) Pmp22-F2sN), when compared with data from a cell viability assay (Cell TiterGlo) to identify compounds that decreased the output signals through cellular toxicity to streamline the selection process of actives for subsequent characterization using the HiBiT assay (S16(f8) PMP22-HiBiT).
Cell viability assay in S16 Pmp22-F2sN cells PROTOCOL TABLE (format as described by Inglese J, Shamu CE and Guy RK. 2007) SEQUENCE No. (e.g., 1, 2, 3, etc.); […] (e.g., Cells, Incubation, Reagent, etc.); VALUE and DESCRIPTION. 1. Cells. Add 500-1,000 cells in 4 uL in growth media (DMEM High Glucose, No Phenol Red media + 10% heat-inactivated FBS + 1% Pen/Strep supplemented media) per well into Greiner 1536-well white/solid bottom high base, TC-treated plates. 2. Compounds. Library compounds and controls added at 23nL per well, transferred by Pin Tool. 3. Incubation. Incubate plates at 37C, 5% CO2, 95% RH for 24 h. 4. Reagent. Add 3uL CellTiter-Glo per well of Greiner 1536-well plates. 5. Incubation. Incubate plates at room temperature for 15 min., protect from light. 6. Detector. FLuc luminescence measured using CCD-based camera (Viewlux). NOTES (numbers refer to Sequence numbers above; values are from representative experiments) 6. Luminescence Read: Clear filter; Exposure = 1 sec, Gain = High, Speed = Slow, Binning = 2X REFERENCES: 1. Inglese J, Shamu CE and Guy RK, Reporting data from high throughput screening of small molecule libraries, Nature Chemical Biology, 2007, 3(8): 438-441. doi.org/10.1038/nchembio0807-438 2. Yasgar A, Shinn P, Jadhav A, Auld DS, Michael S, Zheng W, Austin CP, Inglese J and Simeonov A, Compound Management for Quantitative High-Throughput Screening. J. Assoc. Lab. Auto., 2008, 13: 79-89. doi: 10.1016/j.jala.2007.12.004
Potency is read from the fitted curve at half-maximal effect.

| SMILES | Potency |
| --- | --- |
| Cc1cccc(Cn2c(CN3CCC(C(=O)NCc4ccccc4Cl)CC3)cc3ccccc32)c1 | inactive |
| CCCc1cc(=O)n2[nH]c(NCc3ccc(CC)cc3)nc2n1 | inactive |
| CCOC(=O)C1CCN(S(=O)(=O)c2ccc3c(c2)N(C)C(=O)CC(=O)N3C)CC1 | inactive |
| Cc1cccc(-n2ccnc2SCC(=O)Nc2cccc3ccccc23)c1C | inactive |
| CCc1c(C)sc(NC(=O)C2c3ccccc3Oc3ccccc32)c1C(=O)OC(C)C | inactive |
| CCOc1ccc(N(Cc2ccccc2)C(=O)c2nc(S(C)(=O)=O)ncc2Cl)cc1 | 3.55 µM (active) |
| Cc1ccc2c(=O)c(C(=O)c3ccc(F)cc3)cn(CC(=O)NC3CCCCC3)c2n1 | inactive |
| CCCNC(=O)C1CCC(Cn2c(=O)c3sccc3n(Cc3ccccc3F)c2=O)CC1 (configuration not stated) | inactive |
| CCOc1ccc(N(Cc2ccccc2)C(=O)c2nc(SCC)ncc2Cl)cc1 | inactive |
| COc1ccccc1CNc1ccc(-c2nc(-c3ccccc3C)no2)cc1[N+](=O)[O-] | inactive |
| CN(C)c1ccc(C(CNS(=O)(=O)c2cc(F)ccc2F)N2CCOCC2)cc1 (configuration not stated) | inactive |
| O=C(Cn1ncn2nc(-c3cccs3)cc2c1=O)NCc1cccc(Br)c1 | inactive |
| CCOC(=O)c1c(NC(=O)/C=C/c2ccc(OC)cc2)sc2c1CCC(C)C2 (configuration not stated) | inactive |
| CCCNC(=O)C1CCN(c2nc3ccc(C)cc3[nH]2)CC1 | inactive |
| COc1cc(CNC(=O)c2cc3n(n2)CCCN(Cc2cccc(F)c2)C3=O)cc(OC)c1OC | inactive |
| COc1ccc2c(c1)c(=O)c(C(=O)c1ccccc1)cn2CC(=O)Nc1ccc2c(c1)OCCO2 | inactive |
| O=C(Nc1ccc(Br)cc1)c1cc2nc(-c3ccccc3)cc(-c3ccccc3)n2n1 | inactive |
| Cc1ccc(S(=O)(=O)n2nc(-c3ccc(Cl)cc3)nc2NCc2ccccc2)cc1 | inactive |
| COc1ccc(-c2onc(C)c2C)cc1S(=O)(=O)NCC1CCN(Cc2cccc(F)c2)CC1 | inactive |
| COc1ccc(CCC(=O)NCc2ccc3c(c2)CCN3C(=O)c2ccc(F)cc2)cc1 | inactive |
| CCCCN(C)c1nnc(NC(=O)Nc2ccc(Br)c(C)c2)s1 | inactive |
| CCC(Sc1nc2n[nH]c(C)c2c(=N)n1-c1ccccc1Cl)C(=O)N(CC)CC (configuration not stated) | inactive |
| CCc1nnc(SCc2c(F)cccc2Cl)c2cc3sccc3n12 | inactive |
| COc1ccccc1CNC(=O)CS(=O)(=O)c1cccc2nsnc12 | inactive |
| CCN(CC)S(=O)(=O)c1ccc2c(c1)nc(CN(C)C(=O)Nc1ccc(Cl)cc1)n2C | inactive |
| CCCNC(=O)CCC(=O)N1Cc2ccccc2Oc2ncccc21 | inactive |
| O=C(CCC1N=C2c3ccccc3N=C(SCc3ccccc3F)N2C1=O)NCCc1ccccc1 (configuration not stated) | inactive |
